Reference: the supplement of paper PMC11732987, “Enantioselective OTUD7B fragment discovery through chemoproteomics screening and high-throughput optimisation” (Communications Chemistry, 2025)

Assays:
Test in all cases: log2 ratio of Biotin-Ahx-Ub-VS probe labelling (fragment/DMSO); higher = less target engagement (more negative = stronger competition), active = hit call of the paper (q ≤ 0.05, log2 ratio ≤ -1)
Settings in all cases: compound concentration: 200 uM; treatment time: 3 h
[1] = target: T1, USP19 (UniProt O94966)
T1 sequence (whole entry): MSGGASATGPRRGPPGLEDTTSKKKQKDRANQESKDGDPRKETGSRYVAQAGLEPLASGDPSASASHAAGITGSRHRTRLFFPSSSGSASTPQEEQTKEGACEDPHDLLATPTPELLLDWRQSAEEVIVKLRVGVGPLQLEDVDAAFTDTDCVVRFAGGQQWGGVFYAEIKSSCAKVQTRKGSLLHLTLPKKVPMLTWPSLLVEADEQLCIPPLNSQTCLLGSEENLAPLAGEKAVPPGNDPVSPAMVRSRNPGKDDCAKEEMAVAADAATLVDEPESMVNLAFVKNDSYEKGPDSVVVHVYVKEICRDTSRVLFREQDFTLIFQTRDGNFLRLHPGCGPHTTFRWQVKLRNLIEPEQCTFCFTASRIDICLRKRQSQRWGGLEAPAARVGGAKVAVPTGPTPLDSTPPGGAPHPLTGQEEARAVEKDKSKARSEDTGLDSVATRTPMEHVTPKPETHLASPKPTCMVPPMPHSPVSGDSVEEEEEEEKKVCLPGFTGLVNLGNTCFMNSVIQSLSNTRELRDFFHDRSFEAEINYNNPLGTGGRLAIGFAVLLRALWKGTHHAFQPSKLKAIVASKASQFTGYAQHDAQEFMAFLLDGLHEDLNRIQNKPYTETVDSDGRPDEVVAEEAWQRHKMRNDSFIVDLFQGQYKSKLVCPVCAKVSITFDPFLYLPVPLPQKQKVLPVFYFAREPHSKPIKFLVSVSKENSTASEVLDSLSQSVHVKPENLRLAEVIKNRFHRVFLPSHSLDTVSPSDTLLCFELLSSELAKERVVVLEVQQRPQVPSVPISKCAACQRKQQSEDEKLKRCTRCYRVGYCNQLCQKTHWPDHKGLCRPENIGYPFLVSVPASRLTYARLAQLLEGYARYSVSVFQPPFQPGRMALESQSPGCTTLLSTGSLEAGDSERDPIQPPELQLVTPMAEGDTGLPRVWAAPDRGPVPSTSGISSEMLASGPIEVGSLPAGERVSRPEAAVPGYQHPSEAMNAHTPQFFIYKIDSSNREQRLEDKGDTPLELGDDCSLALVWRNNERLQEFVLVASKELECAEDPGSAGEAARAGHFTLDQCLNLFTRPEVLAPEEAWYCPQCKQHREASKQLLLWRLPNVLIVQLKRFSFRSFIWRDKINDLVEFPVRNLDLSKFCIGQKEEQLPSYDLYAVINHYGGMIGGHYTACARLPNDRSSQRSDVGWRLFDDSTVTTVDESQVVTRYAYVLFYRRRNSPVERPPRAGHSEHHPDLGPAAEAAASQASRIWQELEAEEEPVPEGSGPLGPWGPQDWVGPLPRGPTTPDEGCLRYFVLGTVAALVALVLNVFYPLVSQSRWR
In short: (§1)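 Each value is an average log2 ratio of fragment to vehicle, tested by unpaired t-test. The underlying Spectronaut label-free quantities were global-median-normalised, and only proteins with ≥2 unique peptides were included. Triplicate HEK293T lysate samples (495 µg) were exposed to fragment at 200 µM or vehicle for 3 h, then to Biotin-Ahx-Ub-VS at 0.5 µM final for 1 h, before NeutrAvidin enrichment of labelled DUBs, LysC and trypsin digestion, and diaPASEF LC-MS/MS.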

[2] = target: T2, USP22 (UniProt Q9UPT9)
T2 sequence (whole entry): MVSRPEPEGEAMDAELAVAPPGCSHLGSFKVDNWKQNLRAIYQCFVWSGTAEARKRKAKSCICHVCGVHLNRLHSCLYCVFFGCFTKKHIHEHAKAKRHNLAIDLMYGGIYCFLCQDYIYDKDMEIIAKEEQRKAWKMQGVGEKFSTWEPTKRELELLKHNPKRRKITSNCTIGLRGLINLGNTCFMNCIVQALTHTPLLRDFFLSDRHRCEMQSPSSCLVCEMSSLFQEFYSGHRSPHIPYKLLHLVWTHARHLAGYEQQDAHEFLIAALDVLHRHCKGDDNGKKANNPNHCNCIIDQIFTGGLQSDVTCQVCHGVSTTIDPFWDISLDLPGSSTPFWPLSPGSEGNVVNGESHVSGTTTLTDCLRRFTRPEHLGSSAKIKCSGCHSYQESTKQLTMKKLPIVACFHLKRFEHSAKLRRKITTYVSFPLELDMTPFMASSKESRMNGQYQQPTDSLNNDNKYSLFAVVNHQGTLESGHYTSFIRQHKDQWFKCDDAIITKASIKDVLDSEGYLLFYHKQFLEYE
In short: as §1

[3] = target: USP24 (UniProt Q9UPU5)
Chain of USP24 (Q9UPU5 whole entry): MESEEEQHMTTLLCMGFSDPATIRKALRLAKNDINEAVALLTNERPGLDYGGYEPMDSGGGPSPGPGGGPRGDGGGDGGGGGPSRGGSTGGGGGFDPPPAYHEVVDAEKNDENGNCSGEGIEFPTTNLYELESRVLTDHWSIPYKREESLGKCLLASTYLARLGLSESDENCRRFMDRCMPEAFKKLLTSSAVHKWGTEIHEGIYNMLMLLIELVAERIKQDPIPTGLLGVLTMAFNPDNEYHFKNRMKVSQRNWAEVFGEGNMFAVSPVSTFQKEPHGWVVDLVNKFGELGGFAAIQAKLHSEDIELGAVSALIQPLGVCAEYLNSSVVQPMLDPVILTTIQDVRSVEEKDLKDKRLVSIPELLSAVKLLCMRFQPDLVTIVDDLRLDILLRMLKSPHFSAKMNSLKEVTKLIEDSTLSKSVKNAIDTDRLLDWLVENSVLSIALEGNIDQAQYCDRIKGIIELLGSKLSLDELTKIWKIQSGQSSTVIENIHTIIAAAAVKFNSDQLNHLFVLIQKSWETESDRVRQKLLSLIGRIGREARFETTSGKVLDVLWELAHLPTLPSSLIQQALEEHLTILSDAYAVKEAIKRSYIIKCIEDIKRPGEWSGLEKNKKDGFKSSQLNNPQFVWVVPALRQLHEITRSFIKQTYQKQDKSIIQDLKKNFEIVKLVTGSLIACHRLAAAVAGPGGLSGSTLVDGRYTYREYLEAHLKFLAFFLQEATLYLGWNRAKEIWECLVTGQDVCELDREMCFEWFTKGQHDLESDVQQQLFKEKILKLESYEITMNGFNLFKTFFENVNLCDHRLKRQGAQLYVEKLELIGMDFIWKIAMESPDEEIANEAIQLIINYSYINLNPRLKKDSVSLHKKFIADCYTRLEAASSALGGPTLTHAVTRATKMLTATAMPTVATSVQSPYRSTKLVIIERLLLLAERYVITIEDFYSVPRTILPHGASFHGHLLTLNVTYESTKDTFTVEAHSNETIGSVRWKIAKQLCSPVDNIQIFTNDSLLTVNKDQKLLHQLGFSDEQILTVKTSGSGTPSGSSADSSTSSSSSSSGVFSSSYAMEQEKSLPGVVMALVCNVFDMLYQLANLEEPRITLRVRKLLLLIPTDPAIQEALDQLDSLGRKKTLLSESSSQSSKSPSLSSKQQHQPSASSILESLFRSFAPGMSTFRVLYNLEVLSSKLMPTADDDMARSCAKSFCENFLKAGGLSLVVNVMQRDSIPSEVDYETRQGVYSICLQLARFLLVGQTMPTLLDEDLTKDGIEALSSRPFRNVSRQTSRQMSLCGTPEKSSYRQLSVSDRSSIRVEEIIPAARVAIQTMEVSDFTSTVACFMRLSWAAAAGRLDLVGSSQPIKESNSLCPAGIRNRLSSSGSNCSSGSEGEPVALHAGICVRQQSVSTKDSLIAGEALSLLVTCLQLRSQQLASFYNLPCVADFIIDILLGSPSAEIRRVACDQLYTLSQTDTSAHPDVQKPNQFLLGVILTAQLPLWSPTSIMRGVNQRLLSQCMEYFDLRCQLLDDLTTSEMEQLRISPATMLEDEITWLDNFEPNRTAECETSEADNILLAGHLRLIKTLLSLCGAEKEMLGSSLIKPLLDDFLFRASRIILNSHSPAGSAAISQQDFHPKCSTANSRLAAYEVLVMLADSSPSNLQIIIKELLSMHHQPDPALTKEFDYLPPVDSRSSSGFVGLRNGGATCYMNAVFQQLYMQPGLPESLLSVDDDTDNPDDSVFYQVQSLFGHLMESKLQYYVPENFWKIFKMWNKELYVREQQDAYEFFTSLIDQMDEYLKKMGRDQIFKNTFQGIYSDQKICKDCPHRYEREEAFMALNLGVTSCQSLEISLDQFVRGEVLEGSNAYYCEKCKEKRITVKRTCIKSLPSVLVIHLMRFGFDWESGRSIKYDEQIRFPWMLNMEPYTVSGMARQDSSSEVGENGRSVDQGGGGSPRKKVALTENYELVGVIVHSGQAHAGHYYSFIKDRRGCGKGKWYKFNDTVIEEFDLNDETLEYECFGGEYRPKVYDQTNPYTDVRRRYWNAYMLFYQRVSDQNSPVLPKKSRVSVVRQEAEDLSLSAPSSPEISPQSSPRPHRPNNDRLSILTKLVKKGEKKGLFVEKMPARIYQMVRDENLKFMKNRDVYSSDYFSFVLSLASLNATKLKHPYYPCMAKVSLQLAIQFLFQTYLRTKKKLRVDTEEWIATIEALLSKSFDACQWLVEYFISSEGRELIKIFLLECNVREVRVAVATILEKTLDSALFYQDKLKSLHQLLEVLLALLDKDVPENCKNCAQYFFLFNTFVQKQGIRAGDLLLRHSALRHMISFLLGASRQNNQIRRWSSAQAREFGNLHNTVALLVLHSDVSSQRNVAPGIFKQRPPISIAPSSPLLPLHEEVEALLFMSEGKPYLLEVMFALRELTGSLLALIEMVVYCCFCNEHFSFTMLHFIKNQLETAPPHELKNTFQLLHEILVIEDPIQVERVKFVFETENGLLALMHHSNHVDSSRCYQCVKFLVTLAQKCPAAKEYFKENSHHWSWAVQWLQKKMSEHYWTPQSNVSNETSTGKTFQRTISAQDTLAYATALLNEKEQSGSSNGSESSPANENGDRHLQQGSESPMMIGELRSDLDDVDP
In short: as §1

[4] = target: T3, USP25 (UniProt Q9UHP3)
T3 sequence (whole entry): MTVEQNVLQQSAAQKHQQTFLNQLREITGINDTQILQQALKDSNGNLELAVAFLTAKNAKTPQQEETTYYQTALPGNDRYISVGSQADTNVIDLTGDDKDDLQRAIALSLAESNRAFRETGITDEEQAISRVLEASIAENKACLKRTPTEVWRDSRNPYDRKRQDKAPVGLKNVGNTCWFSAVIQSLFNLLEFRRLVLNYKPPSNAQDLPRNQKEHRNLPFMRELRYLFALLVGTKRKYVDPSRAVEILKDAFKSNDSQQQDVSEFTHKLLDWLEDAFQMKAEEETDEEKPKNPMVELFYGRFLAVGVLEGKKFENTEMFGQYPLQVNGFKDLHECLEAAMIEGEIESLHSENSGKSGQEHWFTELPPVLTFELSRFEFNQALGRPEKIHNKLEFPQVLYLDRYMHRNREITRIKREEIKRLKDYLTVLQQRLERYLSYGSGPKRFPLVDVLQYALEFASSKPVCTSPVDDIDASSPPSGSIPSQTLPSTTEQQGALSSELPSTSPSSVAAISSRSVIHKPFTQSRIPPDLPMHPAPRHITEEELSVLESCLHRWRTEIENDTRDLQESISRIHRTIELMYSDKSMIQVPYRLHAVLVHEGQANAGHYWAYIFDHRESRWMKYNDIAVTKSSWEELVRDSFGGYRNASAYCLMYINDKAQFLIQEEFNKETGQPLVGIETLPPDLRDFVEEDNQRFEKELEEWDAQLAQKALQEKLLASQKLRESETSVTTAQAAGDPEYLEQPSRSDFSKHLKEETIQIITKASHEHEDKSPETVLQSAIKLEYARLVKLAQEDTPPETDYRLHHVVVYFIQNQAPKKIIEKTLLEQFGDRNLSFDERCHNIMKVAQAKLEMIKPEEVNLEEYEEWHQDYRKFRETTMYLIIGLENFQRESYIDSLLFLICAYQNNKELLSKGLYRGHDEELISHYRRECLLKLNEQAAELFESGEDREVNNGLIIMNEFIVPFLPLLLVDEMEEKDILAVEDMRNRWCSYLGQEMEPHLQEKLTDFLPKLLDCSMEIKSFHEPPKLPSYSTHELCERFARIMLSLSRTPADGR
In short: as §1

[5] = target: T4, USP28 (UniProt Q96RU2)
T4 sequence (whole entry): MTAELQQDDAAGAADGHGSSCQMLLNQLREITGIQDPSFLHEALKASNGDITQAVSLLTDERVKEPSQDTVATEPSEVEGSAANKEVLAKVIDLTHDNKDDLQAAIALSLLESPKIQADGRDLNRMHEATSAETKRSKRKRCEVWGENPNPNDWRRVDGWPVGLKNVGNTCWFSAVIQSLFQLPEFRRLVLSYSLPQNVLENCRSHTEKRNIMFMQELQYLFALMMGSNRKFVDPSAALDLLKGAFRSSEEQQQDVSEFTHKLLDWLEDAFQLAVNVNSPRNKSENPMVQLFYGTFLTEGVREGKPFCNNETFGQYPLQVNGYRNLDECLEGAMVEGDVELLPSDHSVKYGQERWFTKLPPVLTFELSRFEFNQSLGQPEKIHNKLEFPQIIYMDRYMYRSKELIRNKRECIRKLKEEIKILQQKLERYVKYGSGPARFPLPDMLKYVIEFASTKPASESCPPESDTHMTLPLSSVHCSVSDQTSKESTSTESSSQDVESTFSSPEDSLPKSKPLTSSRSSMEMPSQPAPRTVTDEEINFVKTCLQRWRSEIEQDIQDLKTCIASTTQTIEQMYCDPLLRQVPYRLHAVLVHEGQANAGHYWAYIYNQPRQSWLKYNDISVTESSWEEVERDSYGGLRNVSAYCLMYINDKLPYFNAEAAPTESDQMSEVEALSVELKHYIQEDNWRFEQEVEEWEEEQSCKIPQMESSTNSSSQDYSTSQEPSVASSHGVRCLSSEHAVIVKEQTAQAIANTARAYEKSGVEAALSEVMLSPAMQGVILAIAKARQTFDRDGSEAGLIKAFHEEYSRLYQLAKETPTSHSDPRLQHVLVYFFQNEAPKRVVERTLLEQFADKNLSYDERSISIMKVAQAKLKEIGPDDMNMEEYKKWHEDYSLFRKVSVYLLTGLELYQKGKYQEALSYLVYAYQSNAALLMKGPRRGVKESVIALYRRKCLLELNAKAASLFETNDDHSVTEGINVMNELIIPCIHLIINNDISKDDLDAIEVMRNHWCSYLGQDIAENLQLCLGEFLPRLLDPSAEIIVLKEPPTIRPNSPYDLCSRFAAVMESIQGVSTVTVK
In short: as §1

Measured: log2 ratio of Biotin-Ahx-Ub-VS probe labelling

CCN(C(=O)CCl)C1CCS(=O)(=O)C1 (stereo not given)
inactive: [1] 0.00457 | [2] -0.0368 | [3] 0.0946 | [4] -0.0672 | [5] -0.106
